Rows were chosen to be rich in hits. Some 1.6% of all compounds tested hit in one or more screens of this group.
KCNQ2 pot – enhances the rat KCNQ2 potassium channel; CHO-K1 KCNQ2, FluxOR thallium flux fluorescence; active compounds read high; B-score at 10 µM; 310,000 compounds, 0.54% hits;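 active means fluorescence ratio B-score at least 3 SD of library B-scores, with initial fluorescence B-score within 3 of them, cut at about 5.3 in these data; same plate scores as AID 2156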;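 further: B-score of peak minus minimum over baseline fluorescence ratio after K+ and Tl+ stimulus; positive B-score means potentiation of KCNQ2 with more thallium influx and brighter signal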
KCNQ2 block – KCNQ2 (rat) channel inhibition; B-score at 10 µM; CHO-K1 KCNQ2, FluxOR thallium flux, 20 min; active compounds read low; 310,000 compounds, 1.1% hits; O88943;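 active means fluorescence ratio B-score at most minus 3 library SDs, with starting brightness B-score within 2 library SDs, cut at about -5.5 in these data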
Kir21 conf inh – confirmation of mouse Kir2.1 potassium channel inhibitors | shares compounds with KCNQ2 pot | Kir2.1-expressing cells, FluxOR thallium flux fluorescence; active compounds read low | Tl flux remaining, % of negative control (active compounds read low), % at 10 µM | 2,300 compounds, 41% hits | AID 2032;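 active means Primary-screen hit whose thallium flux fell at least 3 control SD below untreated wells in both duplicates, with normal baseline fluorescence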;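 further: 0% = blank wells without stimulus and 100% = stimulated no-compound controls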
HEK293 Tl flux – alters thallium flux in parental HEK293 cells, Kir2.1 counter-screen. AID 2105. 2,300 compounds, 19% hits. FluxOR thallium flux fluorescence; 0% = unstimulated blank wells. FluxOR signal as % of negative control (100 = no effect), % at 10 µM. shares compounds with KCNQ2 pot;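 active means dye signal at least 3 control SD above or below untreated wells in both duplicates, raw fluorescence within 3, either direction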;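 further: percent is based on the flux ratio of peak minus minimum fluorescence over baseline F0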
CHO-K1 Tl ctr – alters thallium flux in parental CHO-K1 cells, KCNQ2 counter-screen. shares compounds with KCNQ2 pot. FluxOR thallium flux fluorescence; zero = vehicle mean+3SD, 100% = vehicle-minus-blank window. activity increase over 3SD of controls, % at 10 µM. 1,200 compounds, 43% hits. AID 2282;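 active means signal rise of at least 3 SD above the untreated control mean, in both duplicate wells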;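 further: counter screen of KCNQ2 potentiator hits so any rise reflects channel-independent effects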
KCNQ1 sel pot – human KCNQ1 counter-target activity of KCNQ2 potentiators; shares compounds with KCNQ2 pot; CHO KCNQ1 stable, FluxOR thallium flux fluorescence; beyond 3SD, as % of vehicle-control signal; activation over 3SD threshold, % at 10 µM; 1,200 compounds, 28% hits; AID 2283;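 active means fluorescence ratio rise of at least 3 SD of vehicle wells above their mean, in both replicate wells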;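 further: 0% = vehicle mean plus 3 SD and 100% = vehicle minus unstimulated blank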
Target sequence (P51787 whole entry, looked up): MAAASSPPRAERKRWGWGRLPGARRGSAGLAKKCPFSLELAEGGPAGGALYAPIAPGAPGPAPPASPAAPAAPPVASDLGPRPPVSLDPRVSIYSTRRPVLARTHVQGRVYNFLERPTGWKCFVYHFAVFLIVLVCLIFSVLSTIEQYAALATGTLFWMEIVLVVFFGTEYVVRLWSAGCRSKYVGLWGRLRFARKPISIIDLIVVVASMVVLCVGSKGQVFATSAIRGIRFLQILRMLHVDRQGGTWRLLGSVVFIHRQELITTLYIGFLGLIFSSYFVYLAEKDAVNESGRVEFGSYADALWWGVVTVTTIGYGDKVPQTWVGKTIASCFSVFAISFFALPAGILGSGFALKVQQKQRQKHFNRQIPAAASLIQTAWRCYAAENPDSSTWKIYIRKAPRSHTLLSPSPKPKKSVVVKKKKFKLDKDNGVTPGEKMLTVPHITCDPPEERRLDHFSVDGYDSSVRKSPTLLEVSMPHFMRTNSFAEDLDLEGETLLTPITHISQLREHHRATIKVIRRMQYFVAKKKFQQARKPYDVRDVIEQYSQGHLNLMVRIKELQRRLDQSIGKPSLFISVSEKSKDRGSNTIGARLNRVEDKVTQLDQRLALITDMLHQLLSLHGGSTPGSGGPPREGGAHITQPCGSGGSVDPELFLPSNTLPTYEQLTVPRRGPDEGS
KCNQ2 pot confirm – confirmation of rat KCNQ2 potassium channel potentiators | AID 2287 | CHO-KCNQ2 cells, FluxOR thallium flux fluorescence | shares compounds with KCNQ2 pot | potentiation, less the hit threshold, % at 10 µM | 1,200 compounds, 68% hits;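 active means fluorescence ratio rising 3 SD or more over the vehicle control mean in both replicates, plus primary screen hit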;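 further: peak minus minimum thallium fluorescence divided by baseline after K/Tl stimulus; 0% = vehicle mean plus 3 SD and 100% = vehicle minus unstimulated blank difference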
Kir2-1 sel – mouse Kir2.1 off-target activity of KCNQ2 potentiators; shares compounds with KCNQ2 pot; HEK293 Kir2.1, FluxOR thallium flux fluorescence; activity over 3SD threshold, % at 10 µM; 1,200 compounds, 2% hits;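 active means fluorescence ratio rise of at least 3 SD above the vehicle-control mean, seen in both replicates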;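 further: 0% = vehicle mean plus 3 SD and 100% = vehicle minus no-stimulus blank window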
KCNQ2 W236L pot – potentiates the retigabine-insensitive rat KCNQ2 W236L mutant channel; shares compounds with KCNQ2 pot; CHO KCNQ2-W236L, automated patch clamp current; current increase over 3SD of negative controls (%), active compounds read high, % at 25 µM; 940 compounds, 10% hits;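 active means current increase at least 3 SD of the untreated controls above them in both duplicate recordings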
Numbers without * were called inactive; i = inactive; nt = no result given.

SMILES	KCNQ2 pot	KCNQ2 block	Kir21 conf inh	HEK293 Tl flux	others
CCn1nc(C(=O)OCc2c(C)noc2C)c2ccccc2c1=O	8.4*	i	i	i	CHO-K1 Tl ctr=77*;KCNQ1 sel pot=-23;KCNQ2 pot confirm=-18;Kir2-1 sel=-42
CC(Nc1ccc(Cl)cc1)c1cc(Cl)ccc1O (centres undefined)	4.2	i	59%*	i
COc1cc(C(=O)NNc2nc3cc4c(cc3s2)OCO4)cc(OC)c1OC	12*	i	i	i	CHO-K1 Tl ctr=-4;KCNQ1 sel pot=-41;KCNQ2 pot confirm=-9;Kir2-1 sel=-33
O=C(NC(=S)Nc1ccccc1)c1cccs1	4.3	i	nt	nt
CC1=C(C(=O)O)N2C(=O)C(NC(=O)c3ccccc3Cl)C2SC1 (centres undefined)	13*	i	i	i	CHO-K1 Tl ctr=4.5*;KCNQ1 sel pot=-24;KCNQ2 pot confirm=-9;Kir2-1 sel=-32
O=C(NC(Cc1ccccc1)c1ccc2c(c1)OCCCO2)c1ccccc1F (centres undefined)	nt	i	nt	nt
CCOC(=O)c1sc2ncnc(NCC(c3cccs3)N(C)C)c2c1C (centres undefined)	7.7*	i	i	252%*	CHO-K1 Tl ctr=-8;KCNQ1 sel pot=0.2*;KCNQ2 pot confirm=32*;Kir2-1 sel=-29;KCNQ2 W236L pot=i
CC(O)CNCCCOc1cccc(C(F)(F)F)c1 (centres undefined)	2.2	i	nt	nt
O=c1c2ccccc2oc2cc(OCc3cccc(F)c3)cc(O)c12	nt	i	nt	nt
COc1ccc2c(C)cc(SCC#N)nc2c1	nt	i	nt	nt
COc1ccc(OC)c(CNC(=O)C2CCC(=O)N2C(C)C)c1 (centres undefined)	nt	i	nt	nt
CNC(=O)c1nnsc1S(=O)c1ccc(Cl)cc1 (centres undefined)	nt	i	66%*	65%*
Cc1ncoc1C(=O)NC1CCCc2c1cnn2-c1ccc(C(C)(C)C)cc1 (centres undefined)	nt	i	nt	nt
COc1ccccc1N1CCN(Cc2ccc(OC)c(OC)c2OC)CC1	nt	i	nt	nt
O=C(COc1cccc2ccccc12)Nc1ccc(Cl)cc1C(=O)O	7.2*	i	i	129%*	CHO-K1 Tl ctr=-2;KCNQ1 sel pot=-1;KCNQ2 pot confirm=23*;Kir2-1 sel=-31;KCNQ2 W236L pot=i
O=C(c1ccccc1Cl)c1c(O)c2ccccc2oc1=O	nt	i	nt	nt
CC(C)CC(NC(=O)C1CCCCC1)C(=O)NC(C)c1ccccc1 (centres undefined)	18*	i	i	i	CHO-K1 Tl ctr=3.7*;KCNQ1 sel pot=-25;KCNQ2 pot confirm=29*;Kir2-1 sel=-39;KCNQ2 W236L pot=i
O=C(CSc1n[nH]c(=O)[nH]c1=O)N/N=C/c1ccccc1O	0.06	i	nt	nt
COc1ccc(C(=O)NNc2ccccc2)cc1	nt	i	nt	nt
CC1CC(C)CN(C(=O)CN(C)S(=O)(=O)c2ccc3c(c2)c(=O)n(C)c(=O)n3C)C1 (centres undefined)	0.42	i	nt	nt
O=C(O)c1ccc(C2Nc3ccccc3C(=O)N2Cc2ccccc2)cc1 (centres undefined)	nt	i	nt	nt
CN(CC(=O)NCCc1ccc(F)cc1)Cc1cccc(Cl)c1	nt	i	45%*	i
CCOc1cc(N2CCOCC2)c(OCC)cc1NC(=O)COC(=O)CCOc1ccc(C(C)(C)C)cc1	11*	i	i	i	CHO-K1 Tl ctr=3.1*;KCNQ1 sel pot=-24;KCNQ2 pot confirm=-12;Kir2-1 sel=-14;KCNQ2 W236L pot=i
O=C(Cc1c(F)cccc1Cl)NCC(=O)OCc1ccccc1	nt	i	nt	nt
COc1ccc(C[C@H]2CN3C(=NC[C@H]3Cc3ccccc3)N2CCNC(=O)CCC2CCCCC2)cc1	nt	i	47%*	i
SMILES	KCNQ2 pot	KCNQ2 block	Kir21 conf inh	HEK293 Tl flux	others
Cc1csc(SCC(=O)Nc2ccc(Cl)cn2)n1	0.39	i	nt	nt
Cc1[nH]c(C)c(S(=O)(=O)N2CCCCC2C)c1C(=O)N1CCCC1 (centres undefined)	nt	i	nt	nt
Cc1ccc(-c2csc(NC(=O)c3cc([N+](=O)[O-])ccc3N3CCOCC3)n2)cc1	nt	i	nt	nt
Cc1cccnc1NC(=O)C(c1ccccc1)c1ccccc1	0.11	i	nt	nt
CCn1c(CCNC(=O)c2ccc(OC)cc2)nnc1SCc1ccc(Cl)c(Cl)c1	nt	i	67%*	i
Cc1ccc(NC(=O)C(c2ccccc2)c2ccccc2)c(O)c1	nt	i	nt	nt
Cc1ccc(C)c(CN2CCC(CNC(=O)Nc3cccc(Cl)c3C)CC2)c1	5.3*	i	i	i	CHO-K1 Tl ctr=-1;KCNQ1 sel pot=-14;KCNQ2 pot confirm=0;Kir2-1 sel=-46;KCNQ2 W236L pot=i
COc1ccc(OC(C)C(=O)NCCC2=CCCCC2)cc1 (centres undefined)	nt	i	48%*	i
COc1ccc(Cl)cc1NC(=O)CCN1C(=O)C2C3CCC(C3)C2C1=O (centres undefined)	nt	i	nt	nt
OCCCn1c(C2CCCN2c2nc(-c3ccc(F)cc3)cs2)nc2cc(Cl)c(Cl)cc21 (centres undefined)	0.26	i	nt	nt
C/C(=N\NC(=O)Cn1ccc(C(F)(F)F)n1)c1ccco1	0.46	i	nt	nt
C/C(N)=C(/C#N)C(=O)COC(=O)C1CCC(C(C)(C)C)CC1 (centres undefined)	5.3	i	28%*	i	CHO-K1 Tl ctr=8.1*;KCNQ1 sel pot=-36;KCNQ2 pot confirm=7.8*;Kir2-1 sel=-102;KCNQ2 W236L pot=i
Cc1ccc(S(=O)(=O)NCc2ccccc2)cc1C(=O)N1CCCCC1	1.6	i	nt	nt
O=C(NNC1=C(C(=O)C(F)(F)F)CCC1)c1cccnc1	20*	i	i	64%*	CHO-K1 Tl ctr=-16;KCNQ1 sel pot=-19;KCNQ2 pot confirm=35*;Kir2-1 sel=-21
CC(C)(C)OC(=O)N1CCC[C@H]1c1nnc(SC/C=C/c2ccccc2)o1	nt	i	nt	nt
CCOc1ccccc1NC(=O)Cn1c(=O)n(-c2ccccc2)c(=O)c2oc3ccccc3c21	nt	i	nt	nt
COc1ccc(CC(C)Nc2cccc(SC)c2)cc1 (centres undefined)	nt	i	nt	nt
O=C(O)c1ccc2c(c1)C1C=CCC1C(c1ccncc1)N2 (centres undefined)	1.9	i	nt	nt
O=C(NC1CCN(c2ncccn2)CC1)c1ccccc1F	0.78	i	nt	nt
CCOc1cc(CNCc2ccncc2)cc(Br)c1OCc1ccccc1F	nt	i	52%*	i
O=C(NCC1CCCN(Cc2ccc3c(c2)OCCO3)C1)c1ccc2c(c1)OCO2 (centres undefined)	0.77	i	nt	nt
O=C(CN1CCCC1)Nc1ccc(F)c(Cl)c1	1.4	i	nt	nt
CSc1nc2sc3c(c2c(=S)[nH]1)CC(C)(C)OC3	15*	i	i	401%*	CHO-K1 Tl ctr=-15;KCNQ1 sel pot=-4;KCNQ2 pot confirm=82*;Kir2-1 sel=-3;KCNQ2 W236L pot=i
NC(=O)COC(=O)c1ccc2noc(-c3ccccc3)c2c1	nt	i	nt	nt
CCCCCCCCCn1c2c(c(=N)c3c1CCC3)CCCC2	19*	i	9.0%*	i	CHO-K1 Tl ctr=39*;KCNQ1 sel pot=-4;KCNQ2 pot confirm=-88;Kir2-1 sel=-114;KCNQ2 W236L pot=i
O=C(Nc1nnc(-c2ccc3c(c2)CCCC3)o1)c1ccccc1Cl	9.4*	i	i	i	CHO-K1 Tl ctr=-22;KCNQ1 sel pot=-15;KCNQ2 pot confirm=12*;Kir2-1 sel=-21;KCNQ2 W236L pot=i
CCN(CC(=O)NCc1ccc(F)cc1)C(=O)c1oc2ccccc2c1C	nt	i	nt	nt
CCCNC(=O)c1ccc(N2CCC3(CC2)CC(c2ccccc2)=NO3)c(NC(=O)c2ccc(Br)cc2)c1	nt	i	nt	nt
Cc1cc(C)c(OC2(c3ccccc3)OC(=O)c3ccccc32)c(C)c1 (centres undefined)	nt	i	nt	nt
